# In PubChem BioAssay:
# Active and inactive are the calls of the source. Unless noted, no rule for the calls is given here.
# Tests used:
# [1] = resazurin metabolic signal in HepG2 cells – cell-based, resazurin fluorescence, 24 h, PK04 Diversity Set, profiling panel (AID 1172); conditions: HepG2 viability, higher = more signal; also: test concentration not given here
# [2] = budding yeast growth changes without added modifier – OD600, strain BY4716, 24 h, basal condition, primary screen (AID 1173); conditions: S. cerevisiae BY4716 growth, OD600, 24 h; higher = more signal, called active from +8 up or from −8 down
# [3] = viability profiling in MM1S myeloma cells – cell-based, resazurin fluorescence, basal, 24 h, PK04 Diversity Set, profiling panel (AID 1174); conditions: higher = more signal, called active from +8 up or from −8 down;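 also: MM1S multiple myeloma cell line; test concentration not given here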
# [4] = biological target: Dihydroorotate dehydrogenase (quinone), mitochondrial (Plasmodium falciparum (isolate 3D7)) (UniProt Q08210); assay: inhibition of P. falciparum DHODH – biochemical, C-terminal His tag, absorbance 600 nm, primary screen (AID 1175); conditions: PfDHODH enzyme, DCIP absorbance 600 nm; higher = more signal, called active from +8 up or from −8 down;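 also: recombinant parasite enzyme with a five histidine tag at its C terminus; test concentration not given here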
# Sequence of Dihydroorotate dehydrogenase (quinone), mitochondrial (Plasmodium falciparum (isolate 3D7)) (Q08210 whole entry, looked up): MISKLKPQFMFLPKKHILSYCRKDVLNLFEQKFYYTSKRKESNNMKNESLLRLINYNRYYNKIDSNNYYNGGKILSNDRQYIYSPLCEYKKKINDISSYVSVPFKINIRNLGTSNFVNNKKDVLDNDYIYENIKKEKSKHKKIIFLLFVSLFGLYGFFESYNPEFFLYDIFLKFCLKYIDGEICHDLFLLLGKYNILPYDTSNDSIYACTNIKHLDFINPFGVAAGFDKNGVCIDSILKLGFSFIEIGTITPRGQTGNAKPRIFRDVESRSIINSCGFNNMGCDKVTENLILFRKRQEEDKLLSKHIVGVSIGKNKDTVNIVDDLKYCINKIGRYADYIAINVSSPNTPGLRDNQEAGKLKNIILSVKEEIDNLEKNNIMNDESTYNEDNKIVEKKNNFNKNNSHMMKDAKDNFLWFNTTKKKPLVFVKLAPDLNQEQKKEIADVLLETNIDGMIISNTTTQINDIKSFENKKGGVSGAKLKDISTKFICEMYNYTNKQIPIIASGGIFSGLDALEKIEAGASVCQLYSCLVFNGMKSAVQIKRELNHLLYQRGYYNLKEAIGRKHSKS
# [5] = inhibition of PAO1 biofilm formation – strain PAO1, LB-PBS medium, absorbance 600 nm, primary screen (AID 1176); also: test concentration not given here; conditions: P. aeruginosa PAO1 growth/biofilm, A600, 12 h; higher = more signal
# [6] = growth modulation of vineyard yeast isolate – strain RM11-1a, OD600, basal, 24 h, primary screen (AID 1177);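 also: cultures grown under basal conditions with no added stressor; test concentration not given here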; conditions: S. cerevisiae RM11-1a growth, OD600, 24 h; higher = more signal, called active from +8 up or from −8 down
# [7] = growth of efflux-deficient E. coli DRC39 – strain DRC39, OD650, 24 h, E. coli filamentation inducers, primary screen (AID 1178);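 also: growth measured as culture turbidity by optical density at 650 nm; test concentration not given here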; conditions: E. coli DRC39 acrAB, higher = more signal, called active from +8 up or from −8 down
# [8] = growth of efflux-deficient E. coli DRC39 – strain DRC39, OD650, 48 h, E. coli filamentation inducers, primary screen (AID 1179);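 also: screen aims at cell division blockers that make cells filament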; conditions: E. coli DRC39 delta-acrAB growth, higher = more signal, called active from +8 up or from −8 down
# [9] = viability profiling in RPMI8226 myeloma cells – cell-based, resazurin fluorescence, basal, 24 h, PK04 Diversity Set, profiling panel (AID 1180); conditions: higher = more signal;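 also: RPMI8826 multiple myeloma cell line at 5000 cells per well; test concentration not given here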
# [10] = biological target: E3 ubiquitin-protein ligase XIAP (Homo sapiens) (UniProt P98170); assay: small molecules binding XIAP protein – biophysical, small-molecule microarray, fluorescence 635 nm, primary screen (AID 1181); conditions: higher = more signal;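 also: score merges 667 nm emission and signal to noise over triplicate slides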
# Sequence of E3 ubiquitin-protein ligase XIAP (Homo sapiens) (P98170 whole entry, looked up): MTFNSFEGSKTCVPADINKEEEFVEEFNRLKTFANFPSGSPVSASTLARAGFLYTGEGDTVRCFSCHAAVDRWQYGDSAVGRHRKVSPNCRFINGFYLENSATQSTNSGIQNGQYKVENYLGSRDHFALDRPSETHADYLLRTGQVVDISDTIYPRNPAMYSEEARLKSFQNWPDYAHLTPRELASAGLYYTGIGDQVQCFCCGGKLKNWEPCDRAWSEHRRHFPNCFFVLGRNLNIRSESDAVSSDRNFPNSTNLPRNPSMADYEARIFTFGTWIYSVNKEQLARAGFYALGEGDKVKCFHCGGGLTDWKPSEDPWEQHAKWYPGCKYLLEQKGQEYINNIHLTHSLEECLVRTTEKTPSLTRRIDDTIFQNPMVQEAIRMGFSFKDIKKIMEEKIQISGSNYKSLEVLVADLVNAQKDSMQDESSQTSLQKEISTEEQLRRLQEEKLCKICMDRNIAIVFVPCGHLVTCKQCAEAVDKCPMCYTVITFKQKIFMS
SMILES,z-score [1],z-score [2],z-score [3],composite z-score [4],z-score [5],z-score [6],z-score [7],z-score [8],z-score [9],composite z-score [10]
COC(=O)[C@@]1(Cc2ccccc2)[C@H]2c3cc(C(=O)N4CCCC4)n(Cc4cccc5ccccc45)c3C[C@H]2CN1C(=O)c1ccccc1,-1.13,1.37 (inactive),-1.65 (inactive),-0.323 (inactive),-0.347 (inactive),0.224 (inactive),-0.131 (inactive),-0.0176 (inactive),-1.9,-0.0082
COc1ccc([C@H]2C[C@H]3C(Br)=C[C@@H]2C(=O)[C@]32CO2)cc1,0.158,-6.22 (inactive),-0.0566 (inactive),1.03 (inactive),-0.647 (inactive),0.844 (inactive),1.75 (inactive),0.406 (inactive),0.869,-0.0292
C=CC[C@@]1(C(=O)N(C)C)N=C(c2ccc(OCCCO)cc2)O[C@@H]1c1ccccc1N=[N+]=[N-],-0.614,0.093 (inactive),-2.82 (inactive),-0.007 (inactive),0.314 (inactive),0.274 (inactive),-0.112 (inactive),0.0912 (inactive),-1.71,0.0794
CCOC(=O)[C@H]1CC=C2CC1C(=O)N1CCC[C@@H]1[C@@H]2O[Si](C)(C)C(C)(C)C (stereo not given in full),0.706,-14.4 (active),0.425 (inactive),-0.458 (inactive),0.543 (inactive),-0.335 (inactive),0.665 (inactive),-0.17 (inactive),1.04,-0.167
CCCCCC1=C2CNC(CCC)(C(=O)OC)C=C2C(C)C1=O (stereo not given),-1.08,0.381 (inactive),-1.34 (inactive),-1.62 (inactive),0.796 (inactive),0.891 (inactive),0.0107 (inactive),0.56 (inactive),-0.888,0.347
C=C(CCCC)C(=O)CC[C@H](OC(C)=O)c1cccc(OCCO)c1,0.0379,-1.43 (inactive),-0.602 (inactive),-1.08 (inactive),-0.387 (inactive),-0.561 (inactive),-0.878 (inactive),-0.873 (inactive),-0.482,-0.0746
COCCOC(=O)N1C(=O)[C@@]2(c3cc(C#CCCO)ccc31)[C@H](C(=O)Nc1nc3ccccc3s1)[C@H]1C(=O)O[C@H](c3ccccc3)[C@H](c3ccccc3)N1[C@@H]2c1ccc(OCCO)cc1,1.04,1.96 (inactive),-0.922 (inactive),-0.944 (inactive),2.84 (inactive),2.33 (inactive),0.348 (inactive),0.215 (inactive),-1.66,0.154
COc1cc2c(cc1OC)CN(C(=O)[C@H]1[C@@H]3C(=O)O[C@@H](c4ccccc4)[C@@H](c4ccccc4)N3[C@@H](c3ccc(O)cc3)[C@]13C(=O)Nc1ccc(C#CCNC(N)=O)cc13)CC2,0.543,0.16 (inactive),0.187 (inactive),-2.16 (inactive),0.305 (inactive),0.0092 (inactive),0.537 (inactive),0.0455 (inactive),0.592,-0.202
COCCOC(=O)N1C(=O)[C@@]2(c3ccccc31)[C@H](c1ccc(O)cc1)N1[C@H](c3ccccc3)[C@H](c3ccccc3)OC(=O)[C@H]1[C@@H]2C(=O)NC[C@H](O)c1ccccc1,-0.796,0.861 (inactive),-0.397 (inactive),0.873 (inactive),0.173 (inactive),0.957 (inactive),-1.12 (inactive),-1.29 (inactive),-0.199,0.201
C=CCN1C(=O)[C@]2(O[C@H](CCO)[C@@H]([Si](C)(C)c3ccc(OC)cc3)[C@@H]2C)c2cc(N3CCCCC3=O)ccc21,-3.6,1.22 (inactive),-5.89 (inactive),-1.45 (inactive),-0.577 (inactive),2.97 (inactive),0.575 (inactive),-0.648 (inactive),-6.02,-0.258
C=C(COC)/C(=C/C[C@@H](OC(C)=O)c1ccc(OCCO)cc1)c1cc(C(=O)OC)ccc1OC,0.453,0.166 (inactive),-0.252 (inactive),-0.72 (inactive),0.862 (inactive),0.303 (inactive),0.193 (inactive),0.0514 (inactive),-0.395,-0.353
CCOC(=O)[C@H]1C/C=C/C[C@H](C(=O)OCC)C(=O)O[C@H]2[C@@H](OC)O[C@H](CO)[C@@H](OC(=O)Nc3ccc(C#N)cc3)[C@@H]2OC1=O,-4.61,0.516 (inactive),-8.87 (active),-1.26 (inactive),1.94 (inactive),-0.166 (inactive),1.1 (inactive),1.58 (inactive),-7.15,0.122
CC1(C)[C@@H]2CC(C(O)C3C=CC4C(=O)N(c5ccccc5)C(=O)C4N3Nc3ccccc3)=C[C@H]1C2 (stereo not given in full),0.0594,-3.01 (inactive),-0.852 (inactive),0.232 (inactive),0.711 (inactive),-0.0064 (inactive),-0.441 (inactive),-0.328 (inactive),-1.08,0.169
C=C/C=C/[C@H]1C(=C)CN([C@@H](Cc2ccccc2)C(=O)OC)[C@@H]1[C@H](O)Cc1ccccc1,0.28,-1.91 (inactive),0.883 (inactive),-1.09 (inactive),0.531 (inactive),-0.609 (inactive),0.701 (inactive),0.595 (inactive),0.73,0.643
CN1C(=O)C2C=CC(C(O)c3cc(C(F)(F)F)cc(C(F)(F)F)c3)N(N3CCCCC3)C2C1=O (stereo not given),-0.55,1.36 (inactive),-0.136 (inactive),0.929 (inactive),0.049 (inactive),2.29 (inactive),-0.289 (inactive),-0.795 (inactive),0.493,-0.295
COCCCN1C(=O)[C@@]2(c3ccc([N+](=O)[O-])cc3)CC(=O)N(C3CCCCC3)[C@@H]2c2ccc(CO)cc21,-0.207,1.12 (inactive),-0.559 (inactive),-26.4 (active),0.158 (inactive),0.0091 (inactive),-0.0215 (inactive),-0.13 (inactive),-0.837,-0.37
C[C@]1(C(=O)NC2CC2)c2ccccc2C(=O)N(Cc2cc(C(F)(F)F)cc(C(F)(F)F)c2)[C@H]1c1ccc(CO)cc1,0.546,-0.66 (inactive),0.43 (inactive),0.262 (inactive),-0.506 (inactive),0.558 (inactive),1.11 (inactive),0.833 (inactive),0.367,-0.0646
CCOC(=O)C[C@H]1[C@H](OC(=O)c2ccc(C(=O)c3ccccc3)cc2)[C@@H](NC(=O)c2ccc(-c3ccccc3)cc2)c2cc(OCCCO)ccc2N1C(=O)c1ccccc1,-0.587,-0.0317 (inactive),-0.27 (inactive),-0.972 (inactive),0.0429 (inactive),-0.469 (inactive),-0.486 (inactive),-0.566 (inactive),-0.387,0.0153
COc1ccc(C(=O)Nc2cccc(CN3C(=O)[C@]4(O[C@H](CCO)[C@@H]([Si](C)(C)c5ccc(OC)cc5)[C@@H]4C)c4ccccc43)c2)cc1,-6.28,-3.7 (inactive),-9.11 (active),0.255 (inactive),1.01 (inactive),4.05 (inactive),0.127 (inactive),-0.903 (inactive),-6.27,0.0847
CCCC[C@H]1OB(O)C[C@H]2C1=C(COc1ccccc1)C[C@H]1C(=O)N(C)C(=O)[C@H]12,-0.0384,-2.57 (inactive),-0.508 (inactive),-0.514 (inactive),-0.0946 (inactive),-0.798 (inactive),-0.121 (inactive),-0.316 (inactive),-0.59,-0.031
COc1ccc(CCNC(=O)[C@@H]2c3ccccc3C(=O)N(C3Cc4ccccc4C3)[C@H]2c2ccc(CO)cc2)cc1,0.763,0.594 (inactive),-0.642 (inactive),0.441 (inactive),0.292 (inactive),0.205 (inactive),-0.195 (inactive),0.121 (inactive),-0.303,0.126
COCCOC(=O)N1C(=O)[C@@]2(c3cc(C#CC4(O)CCCCCC4)ccc31)[C@H](c1ccc(O)cc1)N1[C@H](c3ccccc3)[C@H](c3ccccc3)OC(=O)[C@H]1[C@@H]2C(=O)Nc1nc2ccccc2s1,-0.181,-0.213 (inactive),0.0851 (inactive),0.811 (inactive),0.51 (inactive),0.443 (inactive),-0.239 (inactive),0.208 (inactive),-0.815,0.0679
C#CCN(CC=C(C)C)[C@H](CO)c1ccccc1,0.0941,-8.3 (active),0.101 (inactive),-2.54 (inactive),-0.635 (inactive),-0.0386 (inactive),-0.997 (inactive),-1.3 (inactive),-0.544,-0.165
